Screening data from PubChem BioAssay.
The list is not random: actives were taken first. Their share in the collection is about 2.9%.
MEKK3 PB1 HTS = raises or lowers MEK5 binding to the human MEKK3 PB1 domain | Q99759 | bead-based flow cytometry, Alexa488-MEK5 binding to MEKK3; actives lie on both sides; 0 = blocked by unlabeled MEK5, 100 = vehicle | binding response (% of control), % at 10 µM | 1.4% of 290,000 active | AID 1529;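 active = binding response more than 3 SD above or below the average of its plate-row segment, actives on both sides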;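 also: Alexa488 bead fluorescence after subtracting the streptavidin-only scavenger bead signal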
CRFBP-R2 agonist = agonists of human CRF-binding protein/CRF-R2 receptor complex; HEK293 CRF-R2/CRF-BP, calcium dye fluorescence (FLIPR); percent of saturating CRF peptide response; activation, % at 13.2 µM; 0.46% of 350,000 active; AID 588473;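 active = activation of at least 50%, plus an integration ratio under a set limit after plate pattern correction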;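 also: plate controls were neutral control wells without compound for no effect and CRF at EC100 for full effect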
ABCB6 inh 2 = inhibitors of human ABC transporter ABCB6; AID 602162; K562-ABCB6 porphyrin accumulation, flow cytometry, 1 h; active compounds read low; Q9NP58; 0.19% of 360,000 active; fluorescence ratio to DMSO, % at 10 µM;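 active = fluorescence ratio to DMSO below 75%, the collection mean minus 3 SD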;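 also: signal is porphyrin accumulated inside mitochondria; 100% equals median channel fluorescence of DMSO control wells; lower ratio means ABCB6 inhibition with less porphyrin fluorescence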
Target sequence (Q9NP58 whole entry, looked up): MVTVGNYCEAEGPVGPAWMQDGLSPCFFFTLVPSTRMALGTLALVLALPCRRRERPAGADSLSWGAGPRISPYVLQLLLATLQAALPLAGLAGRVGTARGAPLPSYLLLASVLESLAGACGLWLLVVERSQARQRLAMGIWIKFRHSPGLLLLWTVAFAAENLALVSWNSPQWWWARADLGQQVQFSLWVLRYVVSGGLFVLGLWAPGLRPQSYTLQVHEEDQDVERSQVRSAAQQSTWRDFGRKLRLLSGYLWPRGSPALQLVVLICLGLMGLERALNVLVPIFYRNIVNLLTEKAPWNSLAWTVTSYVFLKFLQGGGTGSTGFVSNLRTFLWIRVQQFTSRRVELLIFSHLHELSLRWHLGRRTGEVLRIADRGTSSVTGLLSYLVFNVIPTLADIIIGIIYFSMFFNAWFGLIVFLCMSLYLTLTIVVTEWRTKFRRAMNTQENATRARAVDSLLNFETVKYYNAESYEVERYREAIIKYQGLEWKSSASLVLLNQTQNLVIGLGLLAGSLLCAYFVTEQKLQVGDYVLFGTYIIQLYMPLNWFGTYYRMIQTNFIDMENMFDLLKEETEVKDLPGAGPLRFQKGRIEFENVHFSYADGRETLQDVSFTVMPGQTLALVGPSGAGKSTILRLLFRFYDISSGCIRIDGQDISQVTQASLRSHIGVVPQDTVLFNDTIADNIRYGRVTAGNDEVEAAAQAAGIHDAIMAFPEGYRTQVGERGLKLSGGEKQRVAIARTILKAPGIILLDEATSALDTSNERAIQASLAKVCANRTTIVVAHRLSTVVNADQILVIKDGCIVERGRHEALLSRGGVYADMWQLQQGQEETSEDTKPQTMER
MEKK2 WT-MEK5 = raises or lowers MEK5 binding to wildtype human MEKK2 PB1 domain | binding response (% of control), % at 10 µM | bead flow cytometry, Alexa488-MEK5 binding to MEKK2 WT; actives lie on both sides | 1.1% of 290,000 active; in the data active = binding response below about 67% or above about 130%
MEKK2 mut-MEK5 = signal of MEK5 binding to mutant human MEKK2 PB1 domain | 0.35% of 290,000 active | percent response, % at 10 µM | AID 1530 | bead flow cytometry, Alexa488-MEK5 binding to MEKK2 mutant; in the data active = percent response above about 24%, passing the limit was not always enough
CRFR2-BP antag = CRF-BP/CRF-R2 complex antagonism | HEK293 CRF-R2/CRF-BP, CRF-induced calcium fluorescence | inhibition, % at 11.8 µM | 0.59% of 350,000 active;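 active = inhibition of the ligand-induced calcium signal above about 50% at the single tested concentration, limit read from the data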
* marks the source's active call; other numbers are inactive results; [ ] = dose if it differs, or a comment.

Screening Cc1[nH]oc(=O)c1N=Nc1ccc2[nH]c(=O)[nH]c2c1 returned CRFBP-R2 agonist -2, ABCB6 inh 2 71* and CRFR2-BP antag 11.
Cc1cc(C)c(S(=O)(=O)N2CCOC2CNC(=O)C(=O)NCCCn2ccnc2)c(C)c1 (stereo not drawn) was read as MEKK3 PB1 HTS 93, CRFBP-R2 agonist 2, ABCB6 inh 2 107, MEKK2 WT-MEK5 100, MEKK2 mut-MEK5 -2 and CRFR2-BP antag -15.
Clc1ccc2nncn2n1 was read as MEKK3 PB1 HTS 84, CRFBP-R2 agonist 0, ABCB6 inh 2 87, MEKK2 WT-MEK5 89, MEKK2 mut-MEK5 -4 and CRFR2-BP antag 77*.
Screening O=C(COC(=O)c1cc(=O)[nH]c(=O)[nH]1)Nc1cccc(S(=O)(=O)N2CCOCC2)c1 returned MEKK3 PB1 HTS 104, CRFBP-R2 agonist 1, ABCB6 inh 2 98, MEKK2 WT-MEK5 105, MEKK2 mut-MEK5 10 and CRFR2-BP antag -1.
COc1ccc(SCC(=O)Nc2ccccc2Cl)cc1 was read as MEKK3 PB1 HTS 105, CRFBP-R2 agonist 0, ABCB6 inh 2 96, MEKK2 WT-MEK5 107, MEKK2 mut-MEK5 5 and CRFR2-BP antag 80*.
COc1ccc2c(c1)CCC1C2CCC2(C)C(O)C(=O)CC12 (stereo not drawn) was read as CRFBP-R2 agonist -2, ABCB6 inh 2 105 and CRFR2-BP antag -13.
`COc1ccc(C(=O)NC(=S)Nc2cc3oc4ccccc4c3cc2OC)cc1` gave MEKK3 PB1 HTS 95, CRFBP-R2 agonist 5, ABCB6 inh 2 108, MEKK2 WT-MEK5 91, MEKK2 mut-MEK5 -2 and CRFR2-BP antag -26.
CCOC(=O)c1c(C)[nH]c(C(=O)NCC(c2ccco2)N2CCCCC2)c1C (stereo not drawn) was read as CRFBP-R2 agonist 3, ABCB6 inh 2 102 and CRFR2-BP antag 1.
CCS(=O)(=O)c1ncc(Cl)c(C(=O)Nc2ccccc2OC)n1 was read as MEKK3 PB1 HTS 103, CRFBP-R2 agonist 0, ABCB6 inh 2 69*, MEKK2 WT-MEK5 105, MEKK2 mut-MEK5 1 and CRFR2-BP antag 20.
Screening CCCCNC(=O)[C@H]1N2C(=O)c3c(ccc(OC)c3OC)C2SC1(C)C (stereo partly drawn) returned MEKK3 PB1 HTS 101, CRFBP-R2 agonist 0, ABCB6 inh 2 100, MEKK2 WT-MEK5 97, MEKK2 mut-MEK5 -1 and CRFR2-BP antag -2.
`N#CC(=C(c1ccccc1)c1ccccc1)c1ccccc1` gave CRFBP-R2 agonist 4, ABCB6 inh 2 92 and CRFR2-BP antag 19.
`Cc1ccc(C(C)C)c(OCC(=O)Nc2ccc3c(c2)nc(CCN2CCCCC2)n3C)c1` gave MEKK3 PB1 HTS 103, CRFBP-R2 agonist 1, ABCB6 inh 2 100, MEKK2 WT-MEK5 141*, MEKK2 mut-MEK5 12 and CRFR2-BP antag -5.
`Cc1ccccc1CN1CCN(Cc2cc(=O)c3ccccc3[nH]2)CC1CCO` (stereo not drawn) gave MEKK3 PB1 HTS 99, CRFBP-R2 agonist 0, ABCB6 inh 2 97, MEKK2 WT-MEK5 102, MEKK2 mut-MEK5 1 and CRFR2-BP antag -2.
O=C1NC(=O)C2(N1)C(=O)c1cccc3cccc2c13 (stereo not drawn) was read as CRFBP-R2 agonist 85*, ABCB6 inh 2 106 and CRFR2-BP antag -42.
For CC(=O)Nc1ccc(NC(=O)C(NS(=O)(=O)c2cccc3nsnc23)C(C)C)cc1 (stereo not drawn) the results were MEKK3 PB1 HTS 102, CRFBP-R2 agonist 0, ABCB6 inh 2 98, MEKK2 WT-MEK5 101, MEKK2 mut-MEK5 4 and CRFR2-BP antag -17.
Screening Cc1cc2nc(C)n(CCCN)c2cc1C returned MEKK3 PB1 HTS 100, CRFBP-R2 agonist 0, ABCB6 inh 2 97, MEKK2 WT-MEK5 107, MEKK2 mut-MEK5 6 and CRFR2-BP antag 54*.
Screening O=C(CC1C(=O)NCCN1C(=O)Nc1ccccc1)Nc1ccc2c(c1)OCO2 (stereo not drawn) returned MEKK3 PB1 HTS 103, CRFBP-R2 agonist 9, ABCB6 inh 2 96, MEKK2 WT-MEK5 103, MEKK2 mut-MEK5 6 and CRFR2-BP antag 74*.
For Nc1cccc(N2C(=O)c3cccc4c(N)ccc(c34)C2=O)c1 the results were MEKK3 PB1 HTS 96, CRFBP-R2 agonist 162*, ABCB6 inh 2 148, MEKK2 WT-MEK5 96, MEKK2 mut-MEK5 5 and CRFR2-BP antag -120.
For Cc1ccc(C(=O)N/C(=C\c2ccccc2)C(=O)OCc2ccccc2)cc1 the results were MEKK3 PB1 HTS 98, CRFBP-R2 agonist 0, ABCB6 inh 2 98, MEKK2 WT-MEK5 87, MEKK2 mut-MEK5 -6 and CRFR2-BP antag 15.
Screening COc1cc(SC)ccc1C(=O)NCCCn1ccnc1 returned MEKK3 PB1 HTS 103, CRFBP-R2 agonist -1, ABCB6 inh 2 98, MEKK2 WT-MEK5 105, MEKK2 mut-MEK5 14 and CRFR2-BP antag -1.
Screening Nn1c(SCC(=O)Nc2ccc(F)cc2)nnc1C1CCCCC1 returned MEKK3 PB1 HTS 86, CRFBP-R2 agonist 1, ABCB6 inh 2 96, MEKK2 WT-MEK5 92, MEKK2 mut-MEK5 -7 and CRFR2-BP antag -7.
For COc1ccc(NC(=O)/C(Cl)=C(/Cl)S(=O)Cc2ccccc2)cn1 (stereo not drawn) the results were MEKK3 PB1 HTS 102, CRFBP-R2 agonist 7, ABCB6 inh 2 25*, MEKK2 WT-MEK5 105, MEKK2 mut-MEK5 18 and CRFR2-BP antag -55.
COC(=O)C1=NN(C(=O)c2ccc(C)cc2)C(O)(c2ccc(Cl)cc2)C1 (stereo not drawn) was read as MEKK3 PB1 HTS 102, CRFBP-R2 agonist 86*, MEKK2 WT-MEK5 97, MEKK2 mut-MEK5 0 and CRFR2-BP antag -15.
`Cc1ccc(CN2CC34C=CC(O3)C(C(=O)NCc3ccc5c(c3)OCO5)C4C2=O)cc1` (stereo not drawn) gave MEKK3 PB1 HTS 128*, CRFBP-R2 agonist 0, ABCB6 inh 2 96, MEKK2 WT-MEK5 125, MEKK2 mut-MEK5 8 and CRFR2-BP antag -1.
C(=C\c1ccccc1)/CSc1nnc(-c2ccncc2)n1Cc1ccco1 was read as MEKK3 PB1 HTS 100, CRFBP-R2 agonist -2, ABCB6 inh 2 98, MEKK2 WT-MEK5 105, MEKK2 mut-MEK5 11 and CRFR2-BP antag 39.
For Cc1cc(C)c2c(=O)[nH]c(SCC(=O)Nc3ccccc3)nc2n1 the results were MEKK3 PB1 HTS 105, CRFBP-R2 agonist 8, ABCB6 inh 2 104, MEKK2 WT-MEK5 109, MEKK2 mut-MEK5 9 and CRFR2-BP antag 11.
Cc1c(NC2=C(Cl)C(=O)N(c3ccccc3Cl)C2=O)c(=O)n(-c2ccccc2)n1C was read as MEKK3 PB1 HTS 100, CRFBP-R2 agonist 2, ABCB6 inh 2 102, MEKK2 WT-MEK5 97, MEKK2 mut-MEK5 0 and CRFR2-BP antag 53*.
`COCCNC(=S)N(CCc1c(C)[nH]c2ccc(F)cc12)Cc1cccnc1` gave MEKK3 PB1 HTS 104, CRFBP-R2 agonist -5, ABCB6 inh 2 95, MEKK2 WT-MEK5 119, MEKK2 mut-MEK5 21 and CRFR2-BP antag -13.
Screening Cc1ccc2nc(N(CCCN(C)C)C(=O)CS(=O)(=O)c3ccccc3)sc2c1 returned CRFBP-R2 agonist 2, ABCB6 inh 2 104 and CRFR2-BP antag -15.
